The values below come from ChEMBL document CHEMBL4513216, “Probing the Open Global Health Chemical Diversity Library for Multistage-Active Starting Points for Next-Generation Antimalarials” (ACS Infect Dis, 2020).

In all, about 68,000 compounds went through this assay and about 2,700 (4%) showed an effect of 50% or more. The full list was thinned out, with strong results kept by preference.

This assay relates to Plasmodium berghei. The experiment in a line: Screen against P. berghei liver stage (PbLuc), transformed with Luciferase, at 2uM. The conditions noted are these: tested at 2 uM. Type of assay: functional, HepG2.
Turning to `Cc1[nH]/c(=N\C(=O)c2csc(NC3CCCC3)n2)sc1C`, the INHIBITION came to 34.93%.
`O=C(c1ccncc1F)N1CC2CC1(C(=O)N1CCCC1)C2`: the INHIBITION is 33.14%.
The figure for `COCCC(=O)N1CCC2(COCc3cnc(-c4ccccc4)nc32)C1` (centres undefined) is 50.32%; for `CC(C)c1nc(C2CCCN2Cc2nnc(C3CCC3)o2)no1` (centres undefined) it is 53.33%.
With `CCNC(=O)[C@@H]1C[C@H](NC(=O)c2cc(=O)[nH]c3ccc(C)cc23)CN1C`, the INHIBITION came out at 24.44%.
In the case of `Cn1ccnc1CN1CCC2(CC(=O)N(c3ccccn3)C2)C1` (centres undefined), the INHIBITION turned out to be 44.46%.
Take `CCn1cc(S(=O)(=O)N2CCC(C3CCCCN(C)C3=O)CC2)c(C)n1` (centres undefined): the INHIBITION was -12.21%.
`c1cnc(-c2nn3c(CN4CCOCC4)nnc3s2)cn1`: the INHIBITION is reported as 26.03%.
Consider `COc1cc(N2C[C@@H](C)[C@](O)(C3CC3)C2)nc(N)n1`, for which the INHIBITION is 56.12%.
In the case of `CCN(CC1CCCN(CCc2cccc(OC)c2)C1)C(=O)CN(C)C` (centres undefined), the INHIBITION worked out at -85.72%.
As to `Oc1cc(CN2CCCCC2c2cccnc2)nc2c(F)cccc12` (centres undefined), the INHIBITION is recorded as 57.75%.
On to `CCN1CCC2(C=C(C(=O)NC3CC3)c3ccccc32)CC1`, for which the INHIBITION is 57.95%.
For `Cc1ccc(C(=O)Nc2ccc(OC3CCN(C)CC3)cc2)c(C)c1`, the INHIBITION is reported as 55.84%.
In the case of `COCC1CC2(CCN(Cc3ccccn3)CC2)CN1c1ncccn1` (centres undefined), the INHIBITION was -23.78%.
As to `CN1CCC(Oc2ccc(NC(=O)c3ccccc3Br)cc2)CC1`, the INHIBITION came out at 16.64%.
As to `COc1ccc(CC(=O)N2CCC(c3nnc4n3CCC4)CC2)cc1F`, the INHIBITION is given as -25.23%.
In the case of `Cc1cccc(C(=O)NCCCN2CCc3ccccc3C2)c1C`, the INHIBITION is on record as 28.88%.
Take `Cn1cc(CN2CC[C@H]3O[C@H](C(=O)NC4CC4)CC[C@H]32)c2ccccc21`: the INHIBITION is recorded as -18.7%.
For the compound `O=C(NC1CCN(Cn2nc(-c3ccccc3)oc2=O)CC1)C1CC1`, the INHIBITION is given as -0.69%.
With `CN1CCCCc2c1nc1c(c2N)CCCC1`, the INHIBITION stood at 14.11%.
Consider `COC(=O)N1CC[C@@]2(C1)[C@H](OC)CN(c1ccccc1)S2(=O)=O`, for which the INHIBITION is listed as 22.01%.
Turning to `COc1cc(N2C[C@@H](C)[C@](O)(C3CC3)C2)ncn1`, the INHIBITION was 18.38%.
Consider `Cc1cccc(C)c1OC1CN(C(=O)C2CCCN(C(=O)N(C)C)C2)C1` (centres undefined), for which the INHIBITION is 10.04%.
On to `Cc1ncc2c(c1CNC(=O)C1(C)CCCO1)CCNC2` (centres undefined), for which the INHIBITION worked out at 21.72%.
With `CCS(=O)(=O)c1ncc(CN(C)Cc2ccccc2Cl)n1CCOC`, the INHIBITION is -5.13%.
The figure for `OCc1c(Cl)ncn1-c1ccc(F)cc1` is 22.43%.
Consider `CC(C1CC1)N(C(=O)NCCCn1nc2ccccn2c1=O)C1CC1` (centres undefined), for which the INHIBITION is recorded as 1.07%.
As for `Cc1cc(C)c2[nH]c(C(=O)NCCN3CCNC3=O)c(C)c2c1`, the figure is 8.76%; as for `O=C1NCC(C(=O)Nc2ncc(Cc3cccc(F)c3)s2)N1` (centres undefined), 3.06%.
For `O=C(c1cccc(CNS(=O)(=O)c2ccc(F)cc2)c1)N1CCCC1`, the INHIBITION stood at 51.94%.
The figure for `O=C1COC2(CCN(Cc3cccs3)CC2)CN1c1ccccc1` is -10.6%; for `COC(=O)N1CCCN(C(=O)c2cccc3cccnc23)CC1` it is 5.72%; for `CN1C[C@H](O)C[C@H]1c1nc(-c2ccc3c(c2)OCO3)no1` it is 45.22%.
Take `CN(CC(=O)Nc1ccccc1)C(=O)CN(C)c1ccc(Cl)cn1`: the INHIBITION turned out to be -35.22%.
Regarding `CCc1nnc(Nc2cccc(C3CCN(C)CC3)n2)s1`, the INHIBITION stood at 7.64%.
For the compound `CCCN1CCN(Cc2cccc(OCC(N)=O)c2)[C@H]2CS(=O)(=O)C[C@H]21`, the INHIBITION worked out at 64.52%.
As for `CCOC(=O)N1CCN(c2nc(N)c3ccccc3n2)CC1`, the INHIBITION is reported as -12.08%.
`CCc1ncnc2c1CCN(S(=O)(=O)c1ccccc1)CC2`: the INHIBITION amounted to 5.44%.
`O=C(c1cn(-c2ccccc2)nn1)N1CCCC(n2cccn2)C1` (centres undefined): the INHIBITION was found to be -3.05%.
As for `Cc1[nH]n(C)c2nc(=O)cc(C(F)(F)C(F)(F)F)c1-2`, the figure is -69.92%; as for `COc1ccc(S(=O)(=O)NCCCc2ccc(N(C)C)cc2)cc1F`, 25.53%.
On to `NC(=O)CN1CCCN(C(=O)c2ccc(SC(F)F)cc2)CC1`, for which the INHIBITION is given as 2.31%.
In the case of `CNC(=O)C1CCN(c2ncnc3c2CCN(C(=O)C2CC2)C3)C1` (centres undefined), the INHIBITION is 16.53%.
As for `CN(CC(=O)Nc1ccncc1)CC1CCCN1c1cccnn1` (centres undefined), the figure is -22.08%; as for `CCN(Cc1ccncc1)CC1(O)CCN(C(=O)c2ccccc2C)C1` (centres undefined), 44.07%; as for `Cc1nc(C(=O)NCCS(=O)(=O)N2CCCC2)cs1`, 3.29%.
Turning to `CCc1ocnc1C(=O)N1CCCC1c1noc(C2CC2)n1` (centres undefined), the INHIBITION is listed as 43.85%.
On to `CS(=O)(=O)c1ccc(OCCCN2CCc3cncnc3C2)cc1`, for which the INHIBITION amounted to 20.53%.
Consider `Cn1cccc1CN1CCC2(CCCN(C(=O)c3cnccn3)C2)C1` (centres undefined), for which the INHIBITION was -30.12%.
As for `CN(Cc1ccc2nonc2c1)C(=O)CCc1cc2n(n1)CCCNC2`, the figure is -3.87%; as for `C[C@H](NC(=O)C1CCCC1)c1nc2cc(-c3ccc(F)cc3)ncn2n1`, 39.48%.
Regarding `Cn1c(=O)c2c(n3ncnc13)NC(=O)CC2c1ccc(F)cc1` (centres undefined), the INHIBITION is 53.55%.
Take `CCNC(c1cccnc1)c1ccc(F)cc1F` (centres undefined): the INHIBITION is given as 53.98%.
In the case of `Cc1ccc(CN(CCCn2ccnc2)Cc2cccs2)s1`, the INHIBITION was 32.53%.
As for `CC(C)n1cnnc1CN(C)Cc1ccoc1`, the INHIBITION is reported as 33.78%.
As to `Cc1ccc(CN2Cc3ccnn3CC(COCc3cccnc3)C2)o1` (centres undefined), the INHIBITION stood at 49.25%.
Take `Cc1ccc(CN2CCc3ncnc(-c4ccncc4)c3CC2)o1`: the INHIBITION was found to be 76.36%.
Take `CC(C)NC(=O)Nc1ccc(-c2nc3c([nH]2)CCNC3)cc1`: the INHIBITION is -35.22%.
Regarding `Cc1cccc(NC(=O)c2cccc(OCc3nnnn3C)c2)n1`, the INHIBITION is listed as -85.14%.
The figure for `CC(=O)N1CCN(Cc2nccs2)CC2(CC(=O)N(C)C2)C1` (centres undefined) is 26.01%; for `CCN(CC)c1ncnc2c(C)nn(CC)c12` it is -25.59%; for `CCN1CCC(NC(=O)Cn2cc(C)c3ccccc32)CC1` it is -3.38%.
As to `CCOc1c(OC)cc(C=Cc2ncc(C(=O)NC)s2)cc1OC`, the INHIBITION is listed as 39.56%.
For the compound `CCOC(=O)C(C)Nc1ccc(CCN2CCOCC2)cc1` (centres undefined), the INHIBITION was -48.91%.
The figure for `CCCc1nc(CNC(C)Cn2cccn2)cs1` (centres undefined) is -6.71%.
As for `Cc1nn(C)c(Cl)c1C1CCCN1C(=O)c1ccc(C(N)=O)cn1` (centres undefined), the figure is 68.24%.
As to `CC(C)N1CCN(CCn2cnc3c(F)cccc3c2=O)CC1`, the INHIBITION is -13.34%.
`O=C(C1CCCCC1)N1C[C@@H]2CCNC[C@@H]21`: the INHIBITION is reported as 63.89%.
As for `C[C@H]1C[C@@H]2CCN(C(=O)c3ccncc3)C[C@H]2O1`, the figure is -15.25%.
With `CC(C)N1CCCC(Cc2nccnc2Cl)C1` (centres undefined), the INHIBITION amounted to -47.18%.
Regarding `CCN(CCN(C)C)c1nc(CCN)nc2sc(C)c(C)c12`, the INHIBITION is reported as -6.77%.
With `c1cncc(CN2CCC(c3ccc4c(c3)OCO4)CC2)c1`, the INHIBITION turned out to be 17.24%.
On to `O=S(=O)(Cc1ccc(Br)cc1)NCCO`, for which the INHIBITION amounted to 17.51%.
`O=C(c1cccnc1)N1CCC2(CCN(C(=O)N3CCCC3)CC2)C1`: the INHIBITION turned out to be -11.34%.
As for `O=c1[nH]c(-c2cccnc2)nc2c1CCN(S(=O)(=O)N1CCCC1)C2`, the INHIBITION is on record as -15.3%.
The figure for `CCOc1c(Br)cc(C2c3c(n[nH]c3C)N=C3COC(=O)C32)cc1OC` (centres undefined) is -54.78%.
As for `CSCc1cccc(NC(=O)N2CCC(N3CC=CC3)C2)c1` (centres undefined), the INHIBITION is -18.09%.
For the compound `c1cc(-c2noc([C@@H]3CCCN3C3CCC3)n2)cc(N2CCCC2)n1`, the INHIBITION is 23.81%.
As to `CSc1cc2c(cc1NC(=O)N(C)Cc1ccncc1)OCCO2`, the INHIBITION turned out to be -10.36%.
Consider `COc1ccc(CN(C)c2ncc(S(N)(=O)=O)s2)c(OC)c1`, for which the INHIBITION is listed as 67.36%.
As for `CCN(Cc1noc(C)n1)C(=O)C(c1ccc(C)cc1)N(C)C` (centres undefined), the figure is -0.28%.
Turning to `CC(=O)N(C)CC(=O)NC(C)c1ccc(OCCC(C)C)cc1` (centres undefined), the INHIBITION is listed as 29.41%.
On to `COCc1c(C(=O)N2CCCC(C(=O)c3ccccc3)C2)noc1C` (centres undefined), for which the INHIBITION amounted to 10.1%.
As for `CN(C)C(=O)Cc1ccc(-c2cccc3c2CCNC3)cc1`, the figure is 2.11%; as for `CCNC(=O)NC1CCCN(c2ccc(C)cc2)C1=O` (centres undefined), 10.63%.
Turning to `Cc1ccc(OCCCC(=O)Nc2nonc2C)cc1C`, the INHIBITION is -9.17%.
With `c1cnc(NCc2cncc3c2CCN(Cc2ccsc2)C3)nc1`, the INHIBITION amounted to 46.11%.
Take `CCC(CC)c1nnc(NC(=O)N2CCC(C(N)=O)CC2)s1`: the INHIBITION is listed as 23.45%.
As for `Cc1nn(C)c(Oc2ccc(Cl)cc2)c1CN1CC[C@H](CO)[C@@H](O)C1`, the INHIBITION was 43.44%.
The figure for `Fc1ccc(CN2CCC3(CC2)CC(c2cccnc2)CO3)cc1` (centres undefined) is -14.21%; for `O=C(c1cnccn1)N1CCOC2(CCN(Cc3ccsc3)CC2)C1` it is -3.36%; for `O=C1CC(NS(=O)(=O)N2CCOCC2)CN1CCc1ccccc1` (centres undefined) it is 43.44%.
For `CCN(CC)C(=O)CNC(=O)N1CCC(c2ccc(OC)cc2)C1` (centres undefined), the INHIBITION is 26.44%.
For the compound `CC(Cn1cccn1)NC(=O)NCc1cccnc1` (centres undefined), the INHIBITION was found to be 61.3%.
Turning to `CC(SCCC(=O)NC(N)=O)c1cccc(F)c1` (centres undefined), the INHIBITION is reported as 4.07%.
As for `O=C(COCC1CC1)N1CCCC(n2ccnc2)C1` (centres undefined), the figure is 67.53%; as for `CCN(CC)C(=O)COc1ccnc2cc(OC)ccc12`, 50.42%; as for `Cc1noc(C)c1CNCC1COCc2c(-c3ccsc3)nnn2C1` (centres undefined), 7.68%.
Turning to `O=C(CC(F)(F)F)Nc1cc(F)ccc1OCC1CCCO1` (centres undefined), the INHIBITION is 56.03%.
As for `CCCc1nc(C)cc(N2CCNC(C(=O)NCc3cccnc3)C2)n1` (centres undefined), the figure is 19.81%; as for `O=C(c1ccccn1)N1C[C@H]2CC[C@@H](C1)N(C(=O)CCN1CCCC1)C2`, -49.63%.
As for `Cc1cc(N2CCc3c(ncn3C3CC3)C2)nc(N)n1`, the figure is -25.22%.
Take `CNC(=O)c1cc2c(nc1NCC(C)C)CCN(CC1CC1)CC2`: the INHIBITION is 57.85%.
As for `Cc1occc(=O)c1OCc1noc(C(=O)NC(C)C)n1`, the INHIBITION turned out to be 2.06%.
